Test results from PubChem BioAssay AID618 (Sanford-Burnham Center for Chemical Genomics, 2007).
The campaign covered roughly 87,000 compounds. About 540 (0.62%) were called active. No rule for the calls is given here. The full list was thinned out, with actives kept by preference. Results with a measured potency or affinity are listed apart.

Assay: inhibitors of MT1-MMP promoter transcription, cell-based, luciferase reporter, luminescence (AID 618);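 also: actives suppress MT1-MMP promoter-driven transcription so potencies describe inhibitors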
Conditions: MT1-MMP promoter luciferase reporter cells

Structure (SMILES)	outcome
CCOC(=O)Cc1csc(SCC(=O)Nc2sc3c(c2C(N)=O)CCC3)n1	inactive
CCC(C)OC(=O)c1[nH]c2c(c1C)C(=O)CC(c1ccc(N(C)C)cc1)C2 (stereo unspecified)	inactive
CN=c1scc(C)n1/N=C/c1ccc(O)cc1	inactive
O=C(Cn1nc(-c2ccccc2F)ccc1=O)NCc1ccc2c(c1)OCO2	inactive
Nc1ccc(-c2nc3ccccc3[nH]2)cc1	inactive
Clc1ccc(-c2nc(N3CCCCC3)nc3ccccc23)cc1	inactive
CCCNCC(O)COc1ccccc1C(=O)CCc1ccccc1 (stereo unspecified)	active
CSc1ccc2c(c1)N(CCC1CCCCN1C)c1ccccc1S2 (stereo unspecified)	active
O=C(O)c1cccc(COc2ccc(CO)cc2Cl)c1	active
CCCOc1ccc2nc(NC(=O)OC)[nH]c2c1	inactive
O=S(=O)(Nc1ccccn1)c1ccc(C2CCCCC2)cc1	inactive
O=C(CCCOc1ccccc1)N1CCN(c2ccccc2)CC1	inactive
COc1ccc(-c2cn3ccc4ccccc4c3n2)cc1	inactive
COCCn1c(C)cc(C(=O)CSc2ncn[nH]2)c1C	inactive
CN(C)c1ccc(N/C=C/C(=O)C(C)(C)C)cc1	inactive
Cc1cc(C)nc(N2CCN(c3nc(C)nc4c3oc3ccccc34)CC2)n1	inactive
O=C(Nc1ccc(N2CCCCC2)cc1)c1cccnc1	inactive
CCn1ncc(Br)c1C(=O)Nc1ccc(F)cc1F	inactive
O=C(CCn1c(=O)[nH]c2ccsc2c1=O)N1CCN(c2cccc(Cl)c2)CC1	inactive
CCOC(=O)C1CCCn2c1nc1sc3c(c1c2=O)CCCC3 (stereo unspecified)	inactive
CCN1CCN(/C=N/c2nc(C)cs2)CC1	inactive

Structure (SMILES)	outcome
CCCC1(C(=O)OC)NC(c2cc(OC)c(OC)c(OC)c2)C2C(=O)N(CC)C(=O)C21 (stereo unspecified)	inactive
Cc1ccc2cc(CN(CC3CCCO3)S(=O)(=O)c3c(C)ccc4nsnc34)c(=O)[nH]c2c1 (stereo unspecified)	inactive
CCc1ccc2oc(-c3cc(N)ccc3Cl)nc2c1	inactive
Cc1cccc(-n2ncc3c(NC(C)C)ncnc32)c1	inactive
CCC(C)NC(=O)Nc1ccc2c(c1)N(C)C(=O)c1ccccc1S2 (stereo unspecified)	inactive
O=C(Nc1cnccn1)c1cccc(C(F)(F)F)c1	inactive
CCCCn1c(SCC(=O)N2CCOCC2)nnc1-c1cccs1	inactive
Cc1ccc(C(=O)c2nocc2C(=O)c2cccs2)cc1	inactive
Cc1ccc(S(=O)(=O)NC(=O)Nc2c(C)n(C)n(-c3ccccc3)c2=O)cc1	inactive
CCOc1ccccc1C(=O)N1CCN(c2cccc(Cl)c2)CC1	active
CCOC(=O)CC1=CC(C)(CC(=O)OCC)C(C#N)(C#N)C(N)=C1C#N (stereo unspecified)	inactive
O=C1CC(c2ccc3c(c2)OCO3)Sc2nc3ccccc3n21 (stereo unspecified)	active
CCc1nnc(NC(=O)c2c(OC)cccc2OC)s1	inactive
O=C1c2ccccc2C(=O)C1c1ccncc1	inactive
CC1(C)CC(=O)C2=C(C1)OC1=C(C(=O)CC(C)(C)C1)C2c1ccc(O)cc1O	active
O=C(Nc1ccc(N2CCN(C(=O)c3ccco3)CC2)cc1)c1cccc(F)c1	inactive
O=C(Cn1nc(-c2ccc(Cl)cc2)c2ccccc2c1=O)NCC1CCCO1 (stereo unspecified)	inactive
Cc1ccc(-c2c(C(=O)N3CCOCC3)oc(=O)c3ccccc23)cc1	inactive
Cc1c(C(=O)OCc2ccccc2)[nH]c2c1C(=O)CC(c1ccco1)C2 (stereo unspecified)	active
O=C(C1c2ccccc2Oc2ccccc21)N1CCN(c2ccc(Cl)cc2)CC1	inactive
O=C(/C=C\Nc1cccc(F)c1)c1ccc2c(c1)OCO2	inactive

Structure (SMILES)	outcome
CCCN1Cc2cccc(C(=O)NCc3ccc4c(c3)OCO4)c2C1=O	inactive
Cc1cc(C)nc(Sc2ccc3nnc(C(F)(F)C(F)(F)C(F)(F)F)n3n2)n1	inactive
c1cc(-c2nc3cc(Cc4ccc5oc(-c6ccncc6)nc5c4)ccc3o2)ccn1	inactive
CC(=O)Oc1ccc2oc(C)c(C(=O)N3CCOCC3)c2c1	inactive
c1ccc(N2CCN(c3nc4cc5c(cc4s3)OCCO5)CC2)cc1	inactive
CCCCCn1c(=O)[nH]c2cc(C(=O)O)ccc2c1=O	inactive
CCOC(=O)c1cnn(CCOC(=O)Cc2cccs2)c1NC(=O)Cc1cccs1	inactive
COc1ccc(C2=NOC(C(=O)NCc3cccs3)C2)cc1OC (stereo unspecified)	active
CCc1nnc(NC(=O)CSc2nc3c(cc2C#N)CCCC3)s1	inactive
Cc1cc(C)c2c(N)c(C(=O)NC3CC3)sc2n1	inactive
Clc1ccc(OCc2nc(-c3ccccn3)no2)c(Br)c1	inactive
Cc1nnc(SCc2cnc(-c3ccc(C(C)C)cc3)s2)n1C	active
CC[C@]1(O)CC2CN(CCc3c([nH]c4ccccc34)[C@@](C(=O)OC)(c3cc4c(cc3OC)N(C=O)[C@H]3[C@@](O)(C(=O)OC)[C@H](OC(C)=O)[C@]5(CC)C=CCN6CC[C@]43[C@@H]65)C2)C1 (stereo partly specified)	active
CCc1ccc(-c2ccc(C(=O)O)cc2)nc1	inactive
O=C(O)c1n[nH]c2c1CCCCC2	inactive
Clc1ccc2c(c1)C1OCCC1C(c1ccco1)N2 (stereo unspecified)	inactive
O=C(c1ccc(S(=O)(=O)Nc2ccccc2)cc1)N1CCOCC1	inactive
O=C(Nc1ccc(F)cc1)c1ccccc1F	inactive
CCOC(=O)N1CCN(CCC(=O)Nc2ccccc2OC)CC1	inactive
